Reference: the supplement of paper PMC10849652
About 7,900 targets were measured; listed, in parts, are those with a hit and a random draw of the rest. About 0.6% of all pairs of compound and target were hits.

Assays:
Test in all cases: log2 fold change, soluble protein after heating vs DMSO (PISA); higher = thermal stabilisation; K562 cells, 10 uM, 30 min; active = over 0.2 and 3.5 SD of the protein, either way, in both replicates (recomputed)
[1] = compound: CC1=C(C=C(C=C1)NC(=O)C2=CC(=CC=C2)C(C)(C)C#N)NC3=CC4=C(C=C3)N=CN(C4=O)C
In short: (§1)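 K562 cells at 2×10^6 cells/mL were exposed to 10 μM compound for 30 min, then aliquots were heated for 3 min across 48°C-58°C, pooled, and extracted in PBS containing 0.5% NP-40 at 4°C. The supernatant after 21,000xg for 90 min was taken as soluble protein and measured by TMTpro 16plex LC-MS/MS with channel sums equalised. Thermal stability is reported relative to control samples, with values from duplicates. Fold changes are given on a log2 scale.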

[2] = compound: CC1=C(C=C(C=C1)NC(=O)C2=CC(=CC=C2)N(C)C)NC(=O)C3=CC=C(C=C3)O
In short: as §1

[3] = compound: CC1=CC=C(C=C1)SC2=C3C=C(SC3=CN=C2)C(=O)N
In short: as §1

[4] = compound: CC1=NC(=CC=C1)C2=C(N=C(N2)C(C)(C)C)C3=CC4=NC=CN=C4C=C3
In short: as §1

Nexturastat A = compound: CCCCN(Cc1ccc(C(=O)NO)cc1)C(=O)Nc1ccccc1 [Nexturastat A]
In short: as §1

vemurafenib = compound: CCCS(=O)(=O)Nc1ccc(F)c(C(=O)c2c[nH]c3ncc(-c4ccc(Cl)cc4)cc23)c1F [vemurafenib]
In short: as §1

[5] = compound: CCCS(=O)(=O)Nc1ccc(F)c(C(=O)c2c[nH]c3ncc(Cl)cc23)c1F
In short: as §1

[6] = compound: CCCc1cc(C)[nH]c(=O)c1CNC(=O)c1cc(-c2ccnc(N3CCN(C)CC3)c2)cc2c1cnn2C(C)C
In short: as §1

givinostat = compound: CCN(CC)Cc1ccc2cc(COC(=O)Nc3ccc(C(=O)NO)cc3)ccc2c1 [givinostat]
In short: as §1

barasertib = compound: CCN(CCCOc1ccc2c(Nc3cc(CC(=O)Nc4cccc(F)c4)[nH]n3)ncnc2c1)CCOP(=O)(O)O [barasertib]
In short: as §1

[7] = compound: CC[C@@H]1C(=O)N(C)c2cnc(Nc3ccc(C(=O)NC4CCN(C)CC4)cc3OC)nc2N1C1CCCC1
In short: as §1

volasertib = compound: CC[C@@H]1C(=O)N(C)c2cnc(Nc3ccc(C(=O)N[C@H]4CC[C@H](N5CCN(CC6CC6)CC5)CC4)cc3OC)nc2N1C(C)C [volasertib]
In short: as §1

[8] = compound: CC[C@H](C)N1C=C(C2=C(C=C(C=C21)C3=CN=C(C=C3)N4CCNCC4)C(=O)NCC5=C(C=C(NC5=O)C)C)C
In short: as §1

epoxomicin = compound: CC[C@H](C)[C@@H](C(=O)N[C@@H]([C@@H](C)O)C(=O)N[C@@H](CC(C)C)C(=O)[C@]1(CO1)C)NC(=O)[C@H]([C@@H](C)CC)N(C)C(=O)C [epoxomicin]
In short: as §1

[9] = compound: CCn1c(C(=O)N(C2CC2)C2CC2)cc2c3c(ncn3C)c(Nc3cc(C)n(C)n3)nc21
In short: as §1

[10] = compound: CCn1cc(-c2ccnc3[nH]c(-c4cccc(CN(C)C)c4)cc23)c(-c2ccc(NC(=O)N(C)C)cc2)n1
In short: as §1

[11] = compound: CN(C)CC(=O)Nc1ccc2[nH]c(=O)c3ccccc3c2c1
In short: as §1

rosiglitazone = compound: CN(CCOC1=CC=C(C=C1)C[C@H]2C(=O)NC(=O)S2)C3=CC=CC=N3 (racemic) [rosiglitazone]
In short: as §1

[12] = compound: CN1C2=C(C3=C1C(=O)N(N=C3)CC4=CC(=CC=C4)N)SC(=C2)S(=O)C
In short: as §1

[13] = compound: CN1CCC(CNc2ccc3ncc(-c4cccc(OC(F)(F)F)c4)n3n2)CC1
In short: as §1

Measured: log2 fold change

PDE4DIP isoform 4 (UniProt Q5VU43)
inactive: [1] -0.027 | [2] -0.049 | [3] -0.012 | [4] -0.044 | vemurafenib -0.034 | [5] -0.01 | [6] -0.023 | givinostat 0.021 | barasertib 0.083 | [7] 0.013 | volasertib 0.005 | [8] -0.071 | epoxomicin -0.012 | [9] -0.004 | [10] -0.009 | [11] -0.035 | rosiglitazone 0.003 | [12] -0.046 | [13] 0.006
active: Nexturastat A 0.358

PHKG2 (UniProt P15735)
UniProt P15735, sequence (P15735 whole entry, looked up): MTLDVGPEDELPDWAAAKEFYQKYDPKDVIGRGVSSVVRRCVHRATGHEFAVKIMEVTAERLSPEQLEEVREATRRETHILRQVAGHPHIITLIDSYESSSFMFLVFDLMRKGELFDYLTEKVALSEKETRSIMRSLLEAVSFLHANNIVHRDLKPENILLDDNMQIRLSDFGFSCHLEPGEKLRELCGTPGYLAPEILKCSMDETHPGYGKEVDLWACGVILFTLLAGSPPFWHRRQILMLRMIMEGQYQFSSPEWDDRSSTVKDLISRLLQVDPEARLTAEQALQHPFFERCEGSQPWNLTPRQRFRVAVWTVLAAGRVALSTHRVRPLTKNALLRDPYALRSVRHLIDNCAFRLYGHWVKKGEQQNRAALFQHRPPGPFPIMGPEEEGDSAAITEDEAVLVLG
inactive: [1] 0.012 | [2] -0.007 | [3] -0.083 | [4] -0.031 | Nexturastat A 0.002 | vemurafenib -0.003 | [5] -0.004 | [6] 0 | givinostat 0.01 | barasertib -0.079 | [7] -0.155 | volasertib -0.195 | [8] 0.054 | epoxomicin -0.004 | [9] 0.01 | [10] 0.043 | [11] -0.002 | rosiglitazone 0.018 | [12] -0.027 | [13] -0.156

PCTP (UniProt Q9UKL6)
active: [13] -0.279
inactive: [1] -0.007 | [2] 0.004 | [3] 0.052 | [4] 0.039 | Nexturastat A -0.003 | vemurafenib 0.005 | [5] 0.066 | [6] 0.026 | givinostat -0.035 | barasertib 0.013 | [7] -0.017 | volasertib -0.012 | [8] -0.067 | epoxomicin 0.039 | [9] -0.058 | [10] -0.055 | [11] -0.005 | rosiglitazone 0.025 | [12] -0.011

PDCD6IP (UniProt Q8WUM4)
active: volasertib -0.694
inactive: [1] 0.032 | [2] -0.079 | [3] 0.077 | [4] 0.058 | Nexturastat A 0.066 | vemurafenib 0.106 | [5] 0.153 | [6] 0.119 | givinostat 0.183 | barasertib 0.135 | [7] -0.219 | [8] 0.166 | epoxomicin 0.082 | [9] -0.097 | [10] -0.06 | [11] 0.116 | rosiglitazone 0.097 | [12] 0.043 | [13] -0.256

POLR2G (UniProt P62487)
inactive: [1] 0.025 | [2] -0.033 | [3] 0.059 | [4] 0.057 | Nexturastat A -0.015 | vemurafenib -0.022 | [5] 0.009 | [6] -0.038 | givinostat -0.094 | barasertib -0.019 | [7] 0.215 | volasertib 0.276 | [8] -0.075 | epoxomicin 0.054 | [9] 0.06 | [10] -0.003 | [11] 0.02 | rosiglitazone -0.01 | [12] 0.002 | [13] 0.081

PAK4 (UniProt O96013)
UniProt O96013, sequence (O96013 whole entry, looked up): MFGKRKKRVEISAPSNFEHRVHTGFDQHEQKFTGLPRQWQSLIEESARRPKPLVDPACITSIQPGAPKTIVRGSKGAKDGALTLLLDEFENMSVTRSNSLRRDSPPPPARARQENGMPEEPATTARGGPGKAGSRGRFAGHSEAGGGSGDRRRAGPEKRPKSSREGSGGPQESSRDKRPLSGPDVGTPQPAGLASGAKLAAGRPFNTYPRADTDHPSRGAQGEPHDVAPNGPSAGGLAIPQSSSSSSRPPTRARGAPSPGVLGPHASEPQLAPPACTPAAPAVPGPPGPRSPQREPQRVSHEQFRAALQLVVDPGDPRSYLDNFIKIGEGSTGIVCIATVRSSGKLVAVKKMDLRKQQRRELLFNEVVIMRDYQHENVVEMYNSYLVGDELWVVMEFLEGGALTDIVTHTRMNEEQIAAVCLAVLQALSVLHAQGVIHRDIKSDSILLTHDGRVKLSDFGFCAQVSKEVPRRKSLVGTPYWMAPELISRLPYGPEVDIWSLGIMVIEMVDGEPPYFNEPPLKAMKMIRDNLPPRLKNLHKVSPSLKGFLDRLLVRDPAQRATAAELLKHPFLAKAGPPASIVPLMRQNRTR
inactive: [1] -0.154 | [2] 0.06 | [3] -0.017 | [4] -0.017 | Nexturastat A -0.027 | vemurafenib -0.035 | [5] -0.026 | [6] -0.141 | givinostat -0.01 | barasertib 0.027 | [7] -0.026 | volasertib -0.088 | [8] -0.026 | epoxomicin -0.017 | [9] 0.009 | [10] -0.059 | [11] -0.012 | rosiglitazone 0.062 | [12] 0.049 | [13] -0.083

PHKA2 (UniProt P46019)
active: [13] -0.35
inactive: [1] 0.028 | [2] 0 | [3] 0.028 | [4] 0.053 | Nexturastat A -0.038 | vemurafenib -0.014 | [5] 0.052 | [6] -0.07 | givinostat 0.048 | barasertib 0.057 | [7] -0.049 | volasertib -0.094 | [8] -0.174 | epoxomicin 0.071 | [9] -0.047 | [10] -0.029 | [11] 0.01 | rosiglitazone 0.026 | [12] -0.002

PIP4K2A (UniProt P48426)
UniProt P48426, sequence (P48426 whole entry, looked up): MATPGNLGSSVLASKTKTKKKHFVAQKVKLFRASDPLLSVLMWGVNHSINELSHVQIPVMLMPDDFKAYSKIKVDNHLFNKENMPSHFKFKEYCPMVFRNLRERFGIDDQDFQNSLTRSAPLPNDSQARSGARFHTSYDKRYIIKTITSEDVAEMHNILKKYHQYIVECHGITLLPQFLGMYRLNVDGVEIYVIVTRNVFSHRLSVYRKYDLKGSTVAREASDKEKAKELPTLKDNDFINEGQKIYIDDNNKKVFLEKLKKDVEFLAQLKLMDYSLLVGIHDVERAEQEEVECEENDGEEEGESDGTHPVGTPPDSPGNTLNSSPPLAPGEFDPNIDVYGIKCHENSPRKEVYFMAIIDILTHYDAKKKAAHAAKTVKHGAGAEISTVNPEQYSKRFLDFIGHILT
inactive: [1] -0.027 | [2] -0.061 | [3] 0.017 | [4] -0.005 | Nexturastat A -0.051 | vemurafenib -0.044 | [5] 0.004 | [6] -0.01 | givinostat -0.052 | barasertib 0.022 | [8] -0.055 | epoxomicin 0.018 | [9] -0.049 | [10] -0.052 | [11] -0.021 | rosiglitazone -0.009 | [12] 0.04 | [13] 0.114
active: [7] 0.602 | volasertib 0.768

PPT2 isoform 3 (UniProt Q9UMR5)
UniProt Q9UMR5, sequence (Q9UMR5 whole entry, looked up): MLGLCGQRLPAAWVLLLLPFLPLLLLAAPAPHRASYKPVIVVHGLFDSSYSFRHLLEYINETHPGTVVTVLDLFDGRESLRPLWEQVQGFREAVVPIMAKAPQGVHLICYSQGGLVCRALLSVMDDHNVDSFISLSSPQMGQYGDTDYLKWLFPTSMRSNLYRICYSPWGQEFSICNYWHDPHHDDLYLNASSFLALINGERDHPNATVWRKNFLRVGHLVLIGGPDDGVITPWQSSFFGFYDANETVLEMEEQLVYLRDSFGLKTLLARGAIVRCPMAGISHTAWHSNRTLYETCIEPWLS
active: [7] -0.57 | volasertib -0.87 | [13] -0.682
inactive: [1] -0.064 | [2] -0.002 | [3] 0.025 | [4] 0.078 | Nexturastat A 0 | vemurafenib -0.001 | [5] 0.052 | [6] 0.002 | givinostat 0.041 | barasertib -0.017 | [8] -0.006 | epoxomicin -0.021 | [9] 0.005 | [10] 0.206 | [11] -0.068 | rosiglitazone 0.048 | [12] -0.051

POLR2B (UniProt P30876)
inactive: [1] 0.009 | [2] -0.044 | [3] 0.041 | [4] 0.016 | Nexturastat A 0.054 | vemurafenib 0.006 | [5] 0.041 | [6] 0.005 | givinostat -0.005 | barasertib 0.008 | [7] 0.064 | volasertib -0.128 | [8] -0.018 | epoxomicin -0.008 | [9] -0.046 | [10] 0.023 | [11] -0.015 | rosiglitazone 0.037 | [12] 0.03 | [13] 0.031

PDLIM7 (UniProt Q9NR12)
UniProt Q9NR12, sequence (Q9NR12 whole entry, looked up): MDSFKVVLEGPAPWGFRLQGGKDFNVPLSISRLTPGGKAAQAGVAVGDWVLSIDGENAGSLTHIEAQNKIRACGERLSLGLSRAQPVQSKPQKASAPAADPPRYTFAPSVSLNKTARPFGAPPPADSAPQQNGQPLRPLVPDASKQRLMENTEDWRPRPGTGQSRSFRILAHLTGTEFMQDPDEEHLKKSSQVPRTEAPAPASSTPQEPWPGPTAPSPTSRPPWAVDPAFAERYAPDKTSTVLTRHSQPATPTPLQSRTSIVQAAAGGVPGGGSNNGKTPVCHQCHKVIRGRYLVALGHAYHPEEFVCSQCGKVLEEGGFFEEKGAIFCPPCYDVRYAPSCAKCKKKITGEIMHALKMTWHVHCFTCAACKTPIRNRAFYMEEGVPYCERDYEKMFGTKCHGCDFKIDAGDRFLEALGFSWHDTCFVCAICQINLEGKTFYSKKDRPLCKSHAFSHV
inactive: [1] 0.02 | [2] -0.029 | [3] -0.002 | [4] 0.046 | Nexturastat A -0.016 | vemurafenib 0.026 | [5] 0.032 | [6] 0.001 | givinostat 0.05 | barasertib 0.032 | [7] -0.084 | [8] 0.012 | epoxomicin 0.013 | [9] -0.053 | [10] -0.064 | [11] 0.039 | rosiglitazone 0.039 | [12] 0.023 | [13] -0.021
active: volasertib -0.24

PSMD12 (UniProt O00232)
inactive: [1] 0.066 | [2] -0.004 | [3] -0.005 | [4] -0.011 | Nexturastat A 0.047 | vemurafenib -0.031 | [5] 0.009 | [6] 0.052 | givinostat -0.002 | barasertib -0.044 | [7] 0.03 | volasertib 0.158 | [8] 0.02 | epoxomicin -0.278 | [9] -0.008 | [10] 0.017 | [11] -0.007 | rosiglitazone -0.038 | [12] 0.01 | [13] 0.062

PGGT1B (UniProt P53609)
UniProt P53609, sequence (P53609 whole entry, looked up): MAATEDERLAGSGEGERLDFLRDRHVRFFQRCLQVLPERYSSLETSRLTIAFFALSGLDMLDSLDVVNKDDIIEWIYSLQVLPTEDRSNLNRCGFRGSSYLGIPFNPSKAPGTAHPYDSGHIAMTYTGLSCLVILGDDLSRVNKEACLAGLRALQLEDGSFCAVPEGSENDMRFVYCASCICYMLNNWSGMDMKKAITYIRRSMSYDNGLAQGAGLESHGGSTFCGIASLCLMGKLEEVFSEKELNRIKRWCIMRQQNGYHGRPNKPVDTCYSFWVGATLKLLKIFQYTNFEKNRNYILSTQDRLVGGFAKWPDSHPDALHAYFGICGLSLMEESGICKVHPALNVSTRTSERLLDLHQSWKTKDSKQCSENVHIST
inactive: [1] -0.062 | [2] 0.006 | [3] 0.002 | [4] 0.035 | Nexturastat A -0.073 | vemurafenib -0.022 | [5] -0.023 | [6] -0.025 | givinostat 0.009 | barasertib 0.035 | [7] 0.056 | volasertib 0.098 | [8] 0.004 | epoxomicin -0.011 | [9] 0.031 | [10] -0.026 | [11] -0.009 | rosiglitazone 0.032 | [12] -0.101 | [13] -0.008

PIK3R1 (UniProt P27986)
UniProt P27986, sequence (P27986 whole entry, looked up): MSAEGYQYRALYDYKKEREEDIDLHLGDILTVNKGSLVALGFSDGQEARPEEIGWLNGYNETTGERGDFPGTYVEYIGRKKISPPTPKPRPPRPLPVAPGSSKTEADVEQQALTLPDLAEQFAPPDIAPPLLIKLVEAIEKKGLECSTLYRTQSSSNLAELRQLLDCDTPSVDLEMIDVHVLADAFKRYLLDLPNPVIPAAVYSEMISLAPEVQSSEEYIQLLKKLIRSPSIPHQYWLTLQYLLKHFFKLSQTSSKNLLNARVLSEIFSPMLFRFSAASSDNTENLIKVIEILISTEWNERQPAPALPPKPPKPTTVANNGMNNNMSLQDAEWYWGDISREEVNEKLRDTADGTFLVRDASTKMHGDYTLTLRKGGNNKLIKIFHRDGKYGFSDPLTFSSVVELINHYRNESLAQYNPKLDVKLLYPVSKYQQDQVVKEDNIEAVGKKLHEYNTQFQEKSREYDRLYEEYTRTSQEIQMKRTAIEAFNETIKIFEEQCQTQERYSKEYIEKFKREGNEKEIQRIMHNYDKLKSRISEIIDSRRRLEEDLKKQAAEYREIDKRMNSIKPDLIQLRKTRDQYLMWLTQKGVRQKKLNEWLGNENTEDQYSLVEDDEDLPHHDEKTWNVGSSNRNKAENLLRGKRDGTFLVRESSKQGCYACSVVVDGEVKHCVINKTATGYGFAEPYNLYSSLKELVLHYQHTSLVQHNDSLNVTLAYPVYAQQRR
inactive: [1] -0.08 | [2] 0.001 | [3] -0.019 | [4] -0.046 | Nexturastat A -0.018 | vemurafenib 0.047 | [5] 0.058 | [6] -0.054 | givinostat 0.028 | barasertib 0.038 | [7] -0.04 | volasertib -0.142 | [8] -0.018 | epoxomicin 0.036 | [9] -0.015 | [10] -0.072 | [11] -0.002 | rosiglitazone 0.095 | [12] -0.064 | [13] 0.127

PPP2R5E (UniProt Q16537)
UniProt Q16537, sequence (Q16537 whole entry, looked up): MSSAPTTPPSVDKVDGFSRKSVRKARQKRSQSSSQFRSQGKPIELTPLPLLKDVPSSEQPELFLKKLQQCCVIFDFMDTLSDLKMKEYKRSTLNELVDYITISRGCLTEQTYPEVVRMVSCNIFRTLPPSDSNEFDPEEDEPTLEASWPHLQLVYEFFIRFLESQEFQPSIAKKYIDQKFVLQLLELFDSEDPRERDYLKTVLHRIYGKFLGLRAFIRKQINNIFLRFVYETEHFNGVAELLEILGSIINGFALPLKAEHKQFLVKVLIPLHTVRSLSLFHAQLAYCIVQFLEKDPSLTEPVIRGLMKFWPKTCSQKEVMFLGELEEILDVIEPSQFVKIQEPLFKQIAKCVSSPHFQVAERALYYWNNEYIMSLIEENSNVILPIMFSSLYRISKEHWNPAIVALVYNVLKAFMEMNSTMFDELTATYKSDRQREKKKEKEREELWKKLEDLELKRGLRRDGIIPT
active: [7] -0.259 | volasertib -0.404 | [13] -0.99
inactive: [1] -0.049 | [2] -0.065 | [3] -0.023 | [4] 0.066 | Nexturastat A 0.003 | vemurafenib 0.027 | [5] 0.07 | [6] 0.03 | givinostat 0.032 | barasertib 0.027 | [8] -0.025 | epoxomicin -0.034 | [9] -0.009 | [10] -0.165 | [11] 0.018 | rosiglitazone 0.099 | [12] -0.048

PLCB3 (UniProt Q01970)
UniProt Q01970, sequence (Q01970 whole entry, looked up): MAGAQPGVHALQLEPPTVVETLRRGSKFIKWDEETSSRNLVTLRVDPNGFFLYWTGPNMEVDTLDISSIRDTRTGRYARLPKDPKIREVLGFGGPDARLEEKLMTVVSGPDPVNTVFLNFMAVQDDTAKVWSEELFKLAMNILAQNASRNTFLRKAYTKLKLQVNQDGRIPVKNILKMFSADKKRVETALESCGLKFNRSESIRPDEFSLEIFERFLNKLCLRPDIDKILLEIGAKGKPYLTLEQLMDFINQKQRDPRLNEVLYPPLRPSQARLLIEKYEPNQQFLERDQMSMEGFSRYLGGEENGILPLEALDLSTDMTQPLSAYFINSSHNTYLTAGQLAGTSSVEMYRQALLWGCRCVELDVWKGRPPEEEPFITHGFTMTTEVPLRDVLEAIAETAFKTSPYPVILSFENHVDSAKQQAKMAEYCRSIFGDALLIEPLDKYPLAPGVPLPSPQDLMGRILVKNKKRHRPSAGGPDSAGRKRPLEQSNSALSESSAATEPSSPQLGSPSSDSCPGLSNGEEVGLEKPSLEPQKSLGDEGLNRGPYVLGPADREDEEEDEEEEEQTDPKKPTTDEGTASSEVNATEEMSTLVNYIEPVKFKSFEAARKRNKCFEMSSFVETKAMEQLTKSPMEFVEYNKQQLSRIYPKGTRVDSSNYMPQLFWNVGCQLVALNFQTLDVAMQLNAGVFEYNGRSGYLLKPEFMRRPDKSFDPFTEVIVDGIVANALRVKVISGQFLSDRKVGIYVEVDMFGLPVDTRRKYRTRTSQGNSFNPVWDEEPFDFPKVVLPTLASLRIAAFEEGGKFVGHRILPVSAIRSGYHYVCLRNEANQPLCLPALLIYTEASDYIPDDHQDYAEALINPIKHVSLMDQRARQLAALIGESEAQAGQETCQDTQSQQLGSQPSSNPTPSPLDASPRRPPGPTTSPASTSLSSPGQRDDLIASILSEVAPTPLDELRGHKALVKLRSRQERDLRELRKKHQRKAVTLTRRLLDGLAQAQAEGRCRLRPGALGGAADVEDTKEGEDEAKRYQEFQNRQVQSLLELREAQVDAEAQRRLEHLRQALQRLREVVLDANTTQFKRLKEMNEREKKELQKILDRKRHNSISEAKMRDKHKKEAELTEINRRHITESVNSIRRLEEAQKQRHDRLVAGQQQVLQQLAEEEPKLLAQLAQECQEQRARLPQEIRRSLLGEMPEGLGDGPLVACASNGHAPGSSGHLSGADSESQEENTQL
inactive: [1] 0.033 | [2] -0.04 | [3] 0.021 | [4] 0.033 | Nexturastat A -0.019 | vemurafenib 0.024 | [5] 0.045 | [6] -0.032 | givinostat -0.014 | barasertib 0.018 | [7] -0.05 | volasertib -0.037 | [8] 0.044 | epoxomicin 0.009 | [9] 0.026 | [10] -0.08 | [11] 0.02 | rosiglitazone 0.058 | [12] -0.009
active: [13] -0.246
